# Screens deposited in PubChem BioAssay by National Center for Advancing Translational Sciences (NCATS).
# Most compounds without a hit are left out; they make up all but 15% or so of the library.
# SARS PLP yeast: SARS-CoV PLP inhibition in yeast; S. cerevisiae expressing SARS-CoV PLpro, growth rescue; Potency, µM (top dose mostly 32.9 µM), without a hit: at the top dose activity, positive = growth rescue, actives largely listed as activators; 330,000 tested, 0.19% active; calls by dose curve; note: potency is the fitted concentration of half-maximal effect; 0% is about no effect; nearly all actives have a fitted effect of over 55% in size
# HCMV antiviral: inhibitors of human cytomegalovirus; HFF cells, HCMV-luciferase reporter, 72 h; hits give low values; activity change, negative = inhibition, % at 57.5 µM; 410,000 tested, 4.5% active; AID 1259415; in the data active = activity change below about -60%; inconclusive = no clear call, values can overlap the other calls; inactive = above about -39%; note: % is set by controls: 0 for no effect and ±100 for the full control effect
#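 Inhibition of viral replication was scored as loss of reporter luminescence in HFFs infected with HCMV-luciferase (MOI 1 PFU/cell) for 72 h; compounds tested at 2 doses, normalized to buffer and Salinomycin controls.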
# Pf growth 96h: P. falciparum growth inhibition at 96 hours; 320,000 tested, 6.9% active; Potency, µM (titrated, usually from 28.7 µM), without a hit: at the highest dose activity change, negative = inhibition, most hits filed as inhibitors; P. falciparum luciferase reporter growth, 96 h; AID 504834; note: potency is the fitted concentration of half-maximal effect; % is set by controls: 0 for no effect and ±100 for the full control effect
#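 Two-generation exposure (96 h) targets delayed-death phenotype. Reporter parasites carrying integrated firefly luciferase, in red cells at 2% hematocrit and 0.05% parasitemia final, kept at 37 C, 5% CO2; luminescence loss indicates inhibition.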
# Sm TGR block: inhibitors of Schistosoma mansoni thioredoxin glutathione reductase | Q962Y6 | purified TGR, DTNB reduction, TNB absorbance 405 nm | Potency, µM (highest dose often 114 µM), for inactives: top-dose activity change, negative = inhibition, most hits filed as inhibitors | 360,000 tested, 3% active | AID 485364; note: potency is the fitted concentration of half-maximal effect; % is set by controls: 0 for no effect and ±100 for the full control effect; nearly all actives have a fitted effect of over 60% in size
#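 First, TGR (20 nM dispensed) and NADPH were mixed with compound. Second, a 15 min room-temperature incubation followed. Third, further NADPH and then DTNB were added to start the reaction. Finally, TNB absorbance was monitored kinetically.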
# HCV inh: blocks hepatitis C virus; AID 651820; Potency, µM (titrated, usually from 41.8 µM), for the others: top-dose activity change, negative = inhibition, actives largely listed as inhibitors; Huh7.5.1 HCVcc-Cre infection, luciferase reporter, 44 h; 340,000 tested, 3.4% active; note: potency is the fitted concentration of half-maximal effect; % is set by controls: 0 for no effect and ±100 for the full control effect
#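 Luciferase read-out (15 sec integration) after a 15 min room-temperature substrate step quantifies HCVcc-Cre infection. Cells, 1,000 per well, had compound added 4 h post-plating, then virus at ~0.5 moi, and were cultured 44 h.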
# Pf growth 48h: P. falciparum growth inhibition at 48 hours (one generation); AID 504832; P. falciparum luciferase growth in erythrocytes, 48 h; Potency, µM (series often up to 28.7 µM), for the others: at the top dose activity change, negative = inhibition, actives largely listed as inhibitors; 310,000 tested, 5.9% active; note: potency is the fitted concentration of half-maximal effect; % is set by controls: 0 for no effect and ±100 for the full control effect
#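 Compounds are pin-transferred into medium, infected erythrocytes (2% hematocrit, 0.1% parasitemia final) are added, and plates sit one parasite generation at 37 C in 5% CO2. Detection reagent is then added and luminescence measured.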
# Starred values were filed as active, the others as inactive; ? = inconclusive; / = no result given. Unless noted, calls come from the whole dose curve; as a rule, active = well fitted curve in the direction sought with a large enough effect; inconclusive = small, poorly fitted or top-dose-only effect, or another doubt; inactive = no such curve, though single readings can be large; an effect the other way counts as inactive or inconclusive.
SMILES,SARS PLP yeast,HCMV antiviral,Pf growth 96h,Sm TGR block,HCV inh,Pf growth 48h
CCOC(=O)Cc1nnc(NC(=O)c2ccccc2OCC)s1,7%,-3,-17%,-2%,?,-10%
CCOC(=O)c1c(CN2CCN(C)CC2)n(C)c2cc(Br)c(OC)cc12,-6%,-38,-25%,-8%,?,15µM*
Cc1ccc(-c2cc(NC(=O)COc3c(C)cc(C)cc3C)on2)cc1,/,54,/,-4%,/,/
CC(=O)c1ccc(N2CCN(c3ncnc4c3c(-c3ccccc3)cn4-c3cccc(C)c3)CC2)cc1,/,?,/,2%,/,/
CCn1ncc(CNC(=O)CCSc2nc(-c3ccco3)cc(C(F)(F)F)n2)c1C,12%,-18,60%,-16%,10µM*,?
O=C(CSc1nc2ncccc2[nH]1)c1cccc([N+](=O)[O-])c1,-1%,-66*,?,-20%,?,?
COc1ccc(NC(=O)c2ccc3c(=O)n4c(nc3c2)CCCCC4)cc1,-8%,-30,5%,0%,?,0%
S=C1NCCc2ccccc2C1c1ccccc1Cl (stereo unspecified),-35%,-6,?,3%,6%,13µM*
Cc1cc(-c2ccc(C)c(S(=O)(=O)N3CCC(C)CC3)c2)on1,/,0,/,3%,/,/
CCC(NC(=O)Nc1ccc(O)cc1)(C(F)(F)F)C(F)(F)F,0%,-70*,/,-24%,-4%,?
Cc1cc2c(cc(C(=O)OCC(=O)NCc3cccs3)n2C(C)C)o1,-8%,/,0%,-25%,?,?
COc1ccc2ccccc2c1-c1sc(Nc2ccccc2)n[n+]1-c1ccc(F)cc1,0%,?,?,7%,-81%,?
COc1ccc(N2C(=O)NC3CC2(C)Oc2ccccc23)cc1OC (stereo unspecified),0%,-62*,0%,13%,-18%,9%
CCN(CC)C1=C(Cl)C(=O)C(Cl)C12OCCO2 (stereo unspecified),1%,-25,-6%,-10%,1%,15µM*
Cc1ccc(C(C)C)c(OCc2ccc(C(=O)N/N=C/c3ccc(O)c(O)c3)cc2)c1,-3%,?,?,2%,?,?
Cc1ccccc1OCC(=O)N1CCC(c2nc3ccccc3s2)CC1,/,2,/,-2%,/,/
COc1ccc(/C=C2\CN(Cc3ccccc3)C/C(=C\c3ccc(OC)c(O)c3)C2=O)cc1O,4%,-101*,3.7µM*,45µM*,6.3µM*,3.3µM*
S=C(NCc1cccnc1)NCc1cccnc1,1%,-5,10µM*,5%,20%,-7%
COc1ccccc1C(O)(c1ccccc1)C(CN1CCOCC1)c1ccccc1 (stereo unspecified),2%,?,?,5%,?,?
N#Cc1c(NC(=S)NC(=O)C2CCCC2)sc2c1CCCCC2,-41%,-3,-27%,-9%,?,-7%
O=C(c1cc(COc2c(F)cccc2F)on1)N1CCC(c2ccccc2F)C1 (stereo unspecified),-1%,-1,9.3µM*,9%,-10%,20%
CC1CCCN(c2ncnc3c2nc2n3CCCCC2)C1 (stereo unspecified),/,15,/,-4%,/,/
CC1=C(c2ccc(C)cc2)S(=O)(=O)N(Cc2ccc(C(=O)Nc3ccc(F)cc3C)cc2)C1=O,/,-12,/,-6%,/,/
N#C/C(=C\Nc1ccc2cn[nH]c2c1)c1nc(-c2ccc(Cl)cc2)cs1,1%,?,4.1µM*,-6%,?,?
Cc1ccc(C(=O)O)cc1N1C(=O)c2cccc3c([N+](=O)[O-])ccc(c23)C1=O,1%,-100*,225%,14µM*,?,0%
SMILES,SARS PLP yeast,HCMV antiviral,Pf growth 96h,Sm TGR block,HCV inh,Pf growth 48h
Cc1nn2cc(-c3ccc(Cl)cc3)cnc2c1Cl,0%,-12,356%,-2%,22%,372%
CCCCC[C@H](C)N1C[C@H](COCc2ccccc2)Oc2cc(N3CC[C@@H](N(C)C)C3)ccc2S1(=O)=O,/,-101*,/,/,/,/
CCOc1cc(/C=N/NC(=O)CN2CCOCC2)ccc1OCc1ccccc1,-9%,-29,?,-7%,?,?
C=CCN1C(=O)C2(NC(=O)c3ccccc3N2)c2ccccc21 (stereo unspecified),0%,-26,-16%,9%,-12%,5%
Cc1nn(CC(=O)NCCCN2CCC(Cc3ccccc3)CC2)c(=O)c2cc(-c3ccccc3)nn12,26%,16,4.1µM*,-26%,?,?
Clc1ccc(COC(Cn2ccnc2)c2ccc(Cl)cc2Cl)cc1 (stereo unspecified),-57%,-23,1.9µM*,4%,?,2.1µM*
CN(C)S(=O)(=O)N1CCN(c2ccc([N+](=O)[O-])c(NC3CC3)c2)CC1,-1%,22,?,-1%,4%,4.1µM*
Cc1nnc2c(Oc3ccccc3)nc3ccccc3n12,1%,?,44%,7%,21%,8%
CC1(C)CCC[C@@]2(C)CC=C(C(=O)O)[C@@H]3C[C@]312,-2%,16,3%,0%,19%,-12%
O=C(COCC(=O)N/N=C/c1ccccc1F)N/N=C/c1ccccc1F,8%,-30,9.3µM*,1%,5%,-14%
Cc1ccccc1N(CC(=O)N/N=C/c1cc(Br)c(C)o1)S(C)(=O)=O,3%,-19,?,79µM*,8%,10%
O=C(CC(c1ccccc1)c1ccccc1)NCCOCc1ccccc1,-1%,11,?,8%,-21%,10%
Nc1cc(F)ccc1N1CCCCCC1,-3%,-31,144%,-25%,?,1µM*
CCCCOc1ccc2c(c1)C(=O)c1cc(O)ccc1-2,-5%,-24,48%,0%,?,76%
O=C(CN(c1ccccc1Cl)S(=O)(=O)c1ccccc1)NCc1ccccc1,-1%,-24,12µM*,3%,-19%,?
CCN1C(=O)N(CC)C(O)(c2ccccc2)C1(O)c1ccccc1 (stereo unspecified),2%,-62*,/,-18%,1%,17%
CC(C)n1nc(C(=O)OCC(=O)c2c[nH]c3ccccc23)c2ccccc2c1=O,16%,31,6.6µM*,0%,?,/
CCOc1ccc(N2C(=O)CNC2=S)cc1,-4%,-22,?,7%,8%,-2%
O=C(CCSc1ccc(Cl)cc1)N1CCCCCC1,4%,46,1µM*,-25%,8%,143%
